# This is one part of a sample in which the strongest signals are shown more often than they occur.
# B1: GS7807Q-bfa-507-19-507 (Bacteroides fragilis) (protein)
# chain: ASCNKFDDLNTNPDAATKVTAPMLATKLILNITQQGSAKNFVYHSMLSKQIAWSENASDEQYNLFGRTDFDGYTILTNCQKMVDAANEGDKDSYAALAKFMKAYKLFYKSLEVGDIPYSDALKGEEGVQKPKYDTQKEVMRQVLEDLEEAYTLFSSGSDFDGDPIFGGDTENWKKTVVAFELKVLTHLCKKDTDADLKVKERFARLVSSGSLMTSNADNFQLVYSNKAGQLYPFYYTQNKHSDYLMMSSVIIDNLKKFNDYRMFYYASPAKAQTDKGIKDSEWDAYLSIDPSDSYSNISVLYGKGEFCLANLRYTRVPEGEPLMRLSYAEQNFILAEGAVRGWISEDASTYYKKGIEASMNFIADNTPDKEEYTHGRTITQEYIQEYLAQPVIQLSGDKEKDLEMILLQRYLASFLQHPYDAYYDYRRTGYPVLPINPSTNLNTEKNKIPTRWMYPEAEFSYNPDNANEAVQRQYNGSDDVNKLMWILQ
# How the values were obtained:
# Experiment in all cases: glycan array binding signal (z-score within array); higher = stronger binding
# Settings in all cases: glycan notation: IUPAC condensed, linker removed
# [1] = target: Gal(b1-4)GlcNAc(b1-3)Gal(b1-4)GlcNAc(b1-3)Gal(b1-4)GlcNAc(b1-3)Gal(b1-4)GlcNAc(b1-3)Gal(b1-4)GlcNAc(b1-2)Man(a1-3)[Gal(b1-4)GlcNAc(b1-3)Gal(b1-4)GlcNAc(b1-3)Gal(b1-4)GlcNAc(b1-3)Gal(b1-4)GlcNAc(b1-3)Gal(b1-4)GlcNAc(b1-2)Man(a1-6)]Man(b1-4)GlcNAc(b1-4)GlcNAc
# Method in brief: (§1)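 Glycan array binding is given as a within-array Z-score, which can be read as non-binding when negative. The arrays, 3228 of them, came from the Consortium for Functional Glycomics database and were retained only where the protein sequence was available. Z-scores were averaged across arrays of the same protein sequence at different concentrations or buffers and across linkers.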
# [2] = target: Gal(b1-4)GlcNAc(b1-3)Gal(b1-4)GlcNAc(b1-3)GalNAc
# Method in brief: as §1
# [3] = target: Gal(b1-4)GlcNAc(b1-3)Gal(b1-4)GlcNAc(b1-3)[Gal(b1-4)GlcNAc(b1-3)Gal(b1-4)GlcNAc(b1-6)]GalNAc
# Method in brief: as §1
# [4] = target: Gal(b1-4)GlcNAc(b1-3)Gal(b1-4)[Fuc(a1-3)]GlcNAc(b1-3)Gal(b1-4)[Fuc(a1-3)]GlcNAc
# Method in brief: as §1
# GalNAc(a1-3)GalNAc = target: GalNAc(a1-3)GalNAc
# Method in brief: as §1
# GalNAc(b1-3)GlcNAc = target: GalNAc(b1-3)GlcNAc
# Method in brief: as §1
# GalNAc(b1-4)GlcNAc = target: GalNAc(b1-4)GlcNAc
# Method in brief: as §1
# GalNAc3S(b1-4)GlcNAc3S = target: GalNAc3S(b1-4)GlcNAc3S
# Method in brief: as §1
# [5] = target: GalNAc3S(b1-4)[Fuc(a1-3)]GlcNAc
# Method in brief: as §1
# [6] = target: GlcA3S(b1-3)Gal(b1-4)GlcNAc(b1-3)Gal(b1-4)Glc
# Method in brief: as §1
# [7] = target: GlcNAc(a1-4)Gal(b1-4)GlcNAc
# Method in brief: as §1
# [8] = target: GlcNAc(a1-4)Gal(b1-4)GlcNAc(b1-3)Gal(b1-4)[Fuc(a1-3)]GlcNAc(b1-3)Gal(b1-4)[Fuc(a1-3)]GlcNAc
# Method in brief: as §1
# [9] = target: GlcNAc(b1-3)Gal(b1-4)GlcNAc(b1-2)Man(a1-3)[GlcNAc(b1-3)Gal(b1-4)GlcNAc(b1-2)Man(a1-6)]Man(b1-4)GlcNAc(b1-4)[Fuc(a1-6)]GlcNAc
# Method in brief: as §1
# [10] = target: GlcNAc(b1-3)Gal(b1-4)GlcNAc(b1-2)[GlcNAc(b1-3)Gal(b1-4)GlcNAc(b1-6)]Man(a1-6)[GlcNAc(b1-3)Gal(b1-4)GlcNAc(b1-2)Man(a1-3)]Man(b1-4)GlcNAc(b1-4)GlcNAc
# Method in brief: as §1
# [11] = target: GlcNAc(b1-3)Gal(b1-4)GlcNAc(b1-3)Gal(b1-4)GlcNAc(b1-2)[GlcNAc(b1-3)Gal(b1-4)GlcNAc(b1-3)Gal(b1-4)GlcNAc(b1-6)]Man(a1-6)[GlcNAc(b1-3)Gal(b1-4)GlcNAc(b1-3)Gal(b1-4)GlcNAc(b1-2)Man(a1-3)]Man(b1-4)GlcNAc(b1-4)[Fuc(a1-6)]GlcNAc
# Method in brief: as §1
# [12] = target: GlcNAc(b1-3)Gal(b1-4)GlcNAc(b1-3)Gal(b1-4)GlcNAc(b1-3)Gal(b1-4)GlcNAc(b1-3)Gal(b1-4)GlcNAc(b1-2)Man(a1-3)[GlcNAc(b1-3)Gal(b1-4)GlcNAc(b1-3)Gal(b1-4)GlcNAc(b1-3)Gal(b1-4)GlcNAc(b1-3)Gal(b1-4)GlcNAc(b1-2)Man(a1-6)]Man(b1-4)GlcNAc(b1-4)[Fuc(a1-6)]GlcNAc
# Method in brief: as §1
# [13] = target: Man(a1-2)Man(a1-3)[Man(a1-6)]Man(a1-6)[Man(a1-2)Man(a1-3)]Man(b1-4)GlcNAc(b1-4)GlcNAc
# Method in brief: as §1
# [14] = target: Man(a1-2)Man(a1-6)[Man(a1-3)]Man(a1-6)[Man(a1-2)Man(a1-2)Man(a1-3)]Man
# Method in brief: as §1
# Man(a1-6)Man = target: Man(a1-6)Man
# Method in brief: as §1
# [15] = target: Neu5Ac(a2-3)Gal(b1-3)GalNAc(b1-4)[Neu5Ac(a2-3)]Gal(b1-4)Glc
# Method in brief: as §1
# [16] = target: Neu5Ac(a2-3)Gal(b1-3)[Fuc(a1-4)]GlcNAc(b1-3)Gal(b1-4)[Fuc(a1-3)]GlcNAc
# Method in brief: as §1
# [17] = target: Neu5Ac(a2-3)Gal(b1-4)GlcNAc
# Method in brief: as §1
# [18] = target: Neu5Ac(a2-3)Gal(b1-4)GlcNAc(b1-2)Man(a1-3)[GlcNAc(b1-4)][Neu5Ac(a2-3)Gal(b1-4)GlcNAc(b1-2)Man(a1-6)]Man(b1-4)GlcNAc(b1-4)GlcNAc
# Method in brief: as §1
# [19] = target: Neu5Ac(a2-3)Gal(b1-4)GlcNAc(b1-2)Man(a1-3)[Neu5Ac(a2-3)Gal(b1-4)GlcNAc(b1-2)Man(a1-6)]Man(b1-4)GlcNAc(b1-4)GlcNAc
# Method in brief: as §1
# [20] = target: Neu5Ac(a2-3)Gal(b1-4)GlcNAc(b1-2)[Neu5Ac(a2-3)Gal(b1-4)GlcNAc(b1-6)]Man(a1-6)[Neu5Ac(a2-3)Gal(b1-4)GlcNAc(b1-2)Man(a1-3)]Man(b1-4)GlcNAc(b1-4)GlcNAc
# Method in brief: as §1
# [21] = target: Neu5Ac(a2-3)Gal(b1-4)GlcNAc(b1-3)GalNAc
# Method in brief: as §1
# [22] = target: Neu5Ac(a2-3)Gal(b1-4)[Fuc(a1-3)]GlcNAc(b1-3)Gal(b1-4)GlcNAc
# Method in brief: as §1
# [23] = target: Neu5Ac(a2-6)Gal(b1-4)GlcNAc(b1-2)Man(a1-3)Man(b1-4)GlcNAc(b1-4)GlcNAc
# Method in brief: as §1
# [24] = target: Neu5Ac(a2-6)Gal(b1-4)GlcNAc(b1-2)[Neu5Ac(a2-6)Gal(b1-4)GlcNAc(b1-4)]Man(a1-3)[GlcNAc(b1-4)][Neu5Ac(a2-6)Gal(b1-4)GlcNAc(b1-4)Man(a1-6)]Man(b1-4)GlcNAc(b1-4)GlcNAc
# Method in brief: as §1
# [25] = target: Neu5Ac(a2-6)Gal(b1-4)GlcNAc(b1-2)[Neu5Ac(a2-6)Gal(b1-4)GlcNAc(b1-6)]Man(a1-6)[Neu5Ac(a2-6)Gal(b1-4)GlcNAc(b1-2)Man(a1-3)][GlcNAc(b1-4)]Man(b1-4)GlcNAc(b1-4)GlcNAc
# Method in brief: as §1
# [26] = target: Neu5Ac(a2-6)Gal(b1-4)GlcNAc(b1-3)Gal(b1-4)GlcNAc(b1-3)Gal(b1-4)GlcNAc(b1-2)Man(a1-3)[Neu5Ac(a2-6)Gal(b1-4)GlcNAc(b1-3)Gal(b1-4)GlcNAc(b1-3)Gal(b1-4)GlcNAc(b1-2)Man(a1-6)]GalNAc
# Method in brief: as §1
# [27] = target: Neu5Ac(a2-6)Gal(b1-4)GlcNAc(b1-3)GalNAc
# Method in brief: as §1
# [28] = target: Neu5Ac(a2-8)Neu5Ac(a2-8)Neu5Ac(a2-3)Gal(b1-4)Glc
# Method in brief: as §1
binder,measurement,setting,value
B1,glycan array binding signal (z-score),[1],-0.15
same,glycan array binding signal (z-score),[2],-0.268
same,glycan array binding signal (z-score),[3],-0.074
same,glycan array binding signal (z-score),[4],-0.174
same,glycan array binding signal (z-score),GalNAc(a1-3)GalNAc,-0.06
same,glycan array binding signal (z-score),GalNAc(b1-3)GlcNAc,-0.454
same,glycan array binding signal (z-score),GalNAc(b1-4)GlcNAc,3.09
same,glycan array binding signal (z-score),GalNAc3S(b1-4)GlcNAc3S,-0.279
same,glycan array binding signal (z-score),[5],-0.654
same,glycan array binding signal (z-score),[6],0.23
same,glycan array binding signal (z-score),[7],-0.604
same,glycan array binding signal (z-score),[8],3.02
same,glycan array binding signal (z-score),[9],2.43
same,glycan array binding signal (z-score),[10],1.65
same,glycan array binding signal (z-score),[11],2.73
same,glycan array binding signal (z-score),[12],-0.41
same,glycan array binding signal (z-score),[13],-0.639
same,glycan array binding signal (z-score),[14],0.113
same,glycan array binding signal (z-score),Man(a1-6)Man,0.531
same,glycan array binding signal (z-score),[15],-0.316
same,glycan array binding signal (z-score),[16],-0.38
same,glycan array binding signal (z-score),[17],-0.496
same,glycan array binding signal (z-score),[18],-0.905
same,glycan array binding signal (z-score),[19],-0.347
same,glycan array binding signal (z-score),[20],1.35
same,glycan array binding signal (z-score),[21],-0.737
same,glycan array binding signal (z-score),[22],-0.425
same,glycan array binding signal (z-score),[23],-0.09
same,glycan array binding signal (z-score),[24],0.481
same,glycan array binding signal (z-score),[25],0.863
same,glycan array binding signal (z-score),[26],3.17
same,glycan array binding signal (z-score),[27],0.841
same,glycan array binding signal (z-score),[28],-0.141
